Assay results from the supplement of paper PMC12350171.
Where a name gives a salt, the structure may show the parent alone. A number with no mark means an inactive call.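 How the source made its calls: active = normalised median growth AUC below 0.1 of DMSO control; inactive = AUC 0.1 or higher.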
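Further: active when median AUC fell below 0.1.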

These compounds were tested on P. vulgatus RND KO (assay: growth AUC normalised to DMSO control (median) (fraction of control); higher = less growth inhibition, active = hit call of the paper). Details: 20 µM.
Procedure, shortened: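 Anaerobic growth was tracked hourly at OD578 for 24 h in 96-well plates of mGAM seeded at OD578 0.01 with each approved-drug library compound at 20 μM and 1% DMSO. Strains had first been passaged twice overnight without oxygen. Three biological replicates were run. The reported median is the area under the curve, calculated by the trapezoidal rule on curves truncated at entry into stationary phase and normalised to vehicle wells on the same plate.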
For CC(C)[C@H](N)C(=O)OCC(CO)OCn1cnc2c(=O)nc(N)[nH]c21 (stereo partly specified) [Valganciclovir hydrochloride], the “growth AUC normalised to DMSO control” value was 1.04.
O=C1[C@H]2CCCC[C@H]2C(=O)N1CCCCN1CCN(c2nsc3ccccc23)CC1 [Perospirone hydrochloride] was tested, and the “growth AUC normalised to DMSO control” value was 0.997.
O=[N+]([O-])c1ccc(O)c2ncccc12 [Nitroxoline] was tested, and the “growth AUC normalised to DMSO control” value was 0.0544 (active).
CCCCCCCCCCCCCCCCCCCCCC(=O)Nc1ccn([C@@H]2O[C@H](CO)[C@@H](O)[C@@H]2O)c(=O)n1 [Enocitabine] was tested, and the “growth AUC normalised to DMSO control” value was 1.01.
With CN(C)CCc1c[nH]c2ccc(Cn3cncn3)cc12 [Rizatriptan benzoate] the “growth AUC normalised to DMSO control” value was 1.02.
For Cn1cc(C(=O)[C@@H]2CCc3[nH]cnc3C2)c2ccccc21 [Ramosetron hydrochloride], the “growth AUC normalised to DMSO control” value was 0.999.
CC(=O)OCC(=O)[C@@]1(O)CC[C@H]2[C@@H]3CCC4=CC(=O)C=C[C@]4(C)[C@@]3(F)[C@@H](O)C[C@@]21C [Isoflupredone acetate] was tested, and the “growth AUC normalised to DMSO control” value was 1.03.
In the case of O=C(Cn1c(=O)sc2ccc(Cl)cc21)N1CCN(CCO)CC1 [Tiaramide Hydrochloride], the “growth AUC normalised to DMSO control” value is reported as 1.
With C/C(O)=C(\C#N)C(=O)Nc1ccc(C(F)(F)F)cc1 [Teriflunomide] the “growth AUC normalised to DMSO control” value was 0.969.
O=C(O)C1CSCN1 (stereo unspecified) [Timonacic] was tested, and the “growth AUC normalised to DMSO control” value was 0.993.
CC[N+]1(CC)CCC(=C(c2ccccc2)c2ccccc2)C1C (stereo unspecified) [Prifinium Bromide] was tested, and the “growth AUC normalised to DMSO control” value was 0.997.
